Potency and affinity values are given separately. Values without a mark were called inactive. Entries that show only a call come without a potency. The source made the active and inactive calls.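 How the source made its calls: active means signal-lowering compounds whose fitted half-maximal concentration is at or below twice the top tested dose in every run; inconclusive means runs disagree, flat 30 to 70% inhibition, or poor curve fit; inactive means the rest.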
Molecular target: Protein S100-A4 (Homo sapiens) (UniProt P26447)
Test: S100A4-myosin IIA binding inhibitor potency, dose response, biochemical, fluorescence polarization, cherry-picked hits (AID 687001)

Sequence of Protein S100-A4 (Homo sapiens) (P26447 whole entry, looked up): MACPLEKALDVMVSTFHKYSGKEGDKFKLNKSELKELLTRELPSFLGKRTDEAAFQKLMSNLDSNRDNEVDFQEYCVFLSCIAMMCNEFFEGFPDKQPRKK

SMILES	outcome	activity change, negative = inhibition
O=C(OCc1ccccc1)/C(=C/c1ccccc1Cl)NC(=O)c1ccco1	inactive	
CC(C)n1nnnc1C1c2ccccc2C(=O)N1Cc1cccc(F)c1 (stereo not drawn)	inactive	
CC(C)CN1CCC(=O)N([C@H](COc2ccccc2)c2ccccc2)CC1	inactive	
COc1cccc(-c2nnc(NC(=O)CCS(=O)(=O)c3ccc(F)cc3)o2)c1	inactive	
O=S(=O)(NCCN1CCOCC1)c1ccc(-c2ccc(S(=O)(=O)NCCN3CCOCC3)cc2)cc1	inactive	
O=S(=O)(c1ccc(F)cc1)N1C[C@H]2[C@@H](c3ccccc31)[C@H](CO)N2Cc1ccccc1Cl	inactive	
COc1ccc(NC(=O)Nc2cccc3c2O[C@H](CN(C)Cc2ccc4c(c2)OCO4)[C@@H](C)CN([C@@H](C)CO)C3=O)cc1	inactive	
CC1(C(=O)Nc2cnc3ccccc3c2)CCN1Cc1cc2ccccc2o1 (stereo not drawn)	inactive	
O=C(CCC1CCN(C(=O)c2ccco2)CC1)NCc1ccc(F)cc1	inactive	
COc1ccc2c(c1OC)C(=O)N1N=C(c3ccc(Cl)cc3)CC21 (stereo not drawn)	inactive	
O=C(NCCS(=O)(=O)NCCCc1ccccc1)c1ccccc1	inactive	
CN1CCN(C(CNC(=O)C(=O)Nc2ccc3c(c2)OCO3)c2ccc(F)cc2)CC1 (stereo not drawn)	inactive	
COc1ccc(CN(C)C[C@@H]2OCCCC[C@H](C)Oc3ccc(NS(=O)(=O)c4cn(C)cn4)cc3C(=O)N([C@@H](C)CO)C[C@H]2C)cc1	inactive	
CCc1cccc(C)c1NC(=O)COC(=O)C1CC(=O)N(CCc2ccc(OC)c(OC)c2)C1 (stereo not drawn)	inactive	
CCC1(CC)NC(=O)N(CC(=O)Nc2ccc(C)cc2C)C1=O	inactive	
Cc1cccc(S(=O)(=O)N2CC[C@@H]3[C@H](CO)Nc4ccc(C#Cc5ccc(F)cc5)cc4[C@@H]32)c1	inactive	
O=C(Nc1cccc(Cl)c1)N[C@H]1CC[C@H](CCNC(=O)C2CCCC2)O[C@H]1CO	inactive	
COc1cccc(NC(=O)N[C@@H]2C=C[C@@H](CC(=O)NCc3ccncn3)O[C@@H]2CO)c1	inactive	
C[C@@H]1CCCCO[C@@H](CN(C)C(=O)Cc2ccccc2)[C@H](C)CN([C@@H](C)CO)C(=O)c2cc(NC(=O)Nc3ccc4c(c3)OCO4)ccc2O1	inactive	
Cc1cc(=O)oc2c3c(cc(OCC(=O)NCC(=O)N[C@H](C(=O)O)C(C)C)c12)OC(C)(C)CC3	inactive	
CCCC(=O)Nc1ccc2c(c1)C(=O)N(C)C[C@H](OC)[C@H](C)CN(Cc1ccccc1)[C@@H](C)CO2	inactive	
CCN(CC(=O)NCc1ccc(F)cc1)C(=O)/C=C/c1ccc(OC)c(S(=O)(=O)NC(C)C)c1	inactive	
O=C(/C=C/c1ccccc1)Nc1cc(S(=O)(=O)N2CCOCC2)ccc1N1CCOCC1	inactive	
O=C(c1ccc(Br)o1)N1CCC(Cc2ccccc2)CC1	inactive	
C[C@@H]1CN([C@H](C)CO)C(=O)c2cc(NS(=O)(=O)c3ccc(F)cc3)ccc2O[C@@H](C)CCCCO[C@@H]1CN(C)C(=O)NC1CCCCC1	inactive	
CC(C)C#Cc1ccc([C@H]2[C@@H](CO)N(C(=O)c3cccc(F)c3)[C@H]2C#N)cc1	inactive	

SMILES	outcome	activity change, negative = inhibition
O=C(Cc1ccncc1)NCC[C@@H]1CC[C@@H](NC(=O)C2CCOCC2)[C@@H](CO)O1	inactive	
O=C(C[C@@H]1CC[C@@H]2[C@H](COC[C@H](O)CN2C(=O)c2cccnc2)O1)NCc1ccc(Cl)cc1	inactive	
CC(=O)N1c2ccc(S(=O)(=O)N3CCC(C(=O)Nc4ncccc4C)CC3)cc2CC1C (stereo not drawn)	inactive	
NC(=O)c1cc(S(=O)(=O)Nc2cccc(Cl)c2)cs1	inactive	
CO[C@H]1CN(C)C(=O)c2cc(NC(=O)Nc3ccc4c(c3)OCO4)ccc2OC[C@@H](C)NC[C@@H]1C	inactive	
Cc1cc(Br)ccc1NC(=S)NC1CCCC1	inactive	
Cc1noc(C)c1S(=O)(=O)N(C)C[C@@H]1OCCCC[C@H](C)Oc2ccc(NC(=O)C3CCCCC3)cc2C(=O)N([C@H](C)CO)C[C@H]1C	inactive	
CCN(CC)C(=O)c1ccccc1NS(=O)(=O)c1cccs1	inactive	
Cc1ccc(S(=O)(=O)N(C)C[C@H]2OCCCC[C@H](C)Oc3ccc(NS(=O)(=O)c4ccccc4)cc3C(=O)N([C@H](C)CO)C[C@@H]2C)cc1	inactive	
COc1nnc(-c2ccc(C)c(S(N)(=O)=O)c2)c2ccccc12	inactive	
Nc1c(C(=O)Nc2ccc3c(c2)OCCO3)nnn1Cc1ccc(F)cc1	inactive	
CCCCn1c(N)c(N(CC(C)C)C(=O)COc2cc(C)ccc2Cl)c(=O)[nH]c1=O	inactive	
Cc1ccc(OC(=O)N(C)C[C@@H]2OCc3cn(nn3)CCCC(=O)N([C@H](C)CO)C[C@H]2C)cc1	inactive	
COCC(=O)N1[C@@H](C#N)[C@H](c2ccc(-c3cccc(F)c3)cc2)[C@@H]1CO	inactive	
COc1ccc(C=O)cc1COc1ccc2c(c1)OCO2	inactive	
CO[C@H]1CC[C@H]2CCN(C)C(=O)[C@@H](C)[C@H](OC)CN(C)C(=O)c3cc(C#N)ccc3OC[C@H]1O2	inactive	
C[C@H]1CCCCO[C@H](CN(C)C(=O)Nc2ccc(C(F)(F)F)cc2)[C@@H](C)CN([C@@H](C)CO)C(=O)c2cc(NS(=O)(=O)c3ccccc3)ccc2O1	inactive	
CC(C)CC#Cc1ccc([C@@H]2[C@H](CO)N3C(=O)CN(C(=O)c4ccccn4)C[C@@H]23)cc1	inactive	
Cc1nn(-c2ccc(N3CCOCC3)nn2)c(C)c1CCC(=O)N1CCN(C)CC1	inactive	
CCCCCN(C(=O)CCC(=O)OCC(=O)Nc1cccc(SC)c1)c1c(N)n(CCCC)c(=O)[nH]c1=O	inactive	
CCCCCC(=O)Nc1cc(S(=O)(=O)N2CCOCC2)ccc1N1CCCCC1	inactive	
O=C1N[C@@H](Cc2ccccc2)COC(=O)[C@@H](Cc2ccc(F)cc2)CC/C=C/C[C@H]1CC(=O)N(CCO)Cc1ccccc1	inactive	
C[C@@H]1CCCCO[C@@H](CN(C)Cc2ccc(C(=O)O)cc2)[C@H](C)CN([C@H](C)CO)C(=O)c2cc(NC(=O)CCCN(C)C)ccc2O1	inactive	
COc1ccc(C2SCCN2S(=O)(=O)c2ccc(F)cc2)cc1OC (stereo not drawn)	inactive	
CO[C@@H]1CN(C)C(=O)c2ccc(NC(C)=O)cc2OC[C@H](C)N(Cc2cc(F)ccc2F)C[C@@H]1C	inactive	
Cc1ccc2[nH]c(=O)c3cc(C(=O)NCCC(C)C)sc3c2c1	inactive	

SMILES	outcome	activity change, negative = inhibition
Cc1cc(OCC(=O)NCCc2c[nH]c3ccccc23)c2c(C)cc(=O)oc2c1	inactive	
COc1ccc(CNC(=O)CN2C(=O)c3ccccc3C2=O)cc1	inactive	
CC(C)NC(=O)N(C)C[C@@H]1Oc2ccc(NS(=O)(=O)c3ccccc3)cc2C(=O)N([C@H](C)CO)C[C@@H]1C	inactive	
CN1CCN(C(=O)C[C@@H]2C=C[C@@H](NS(=O)(=O)c3cccc(F)c3)[C@@H](CO)O2)CC1	inactive	
S=c1[nH]nc(Nc2cccc3ccccc23)s1	inactive	
COc1ccc(OC)c(NC(=O)CSc2nnc(CNC(=O)c3cc(OC)c(OC)c(OC)c3)o2)c1	inactive	
CN(C)Cc1cn(CC[C@H]2CC[C@H](NC(=O)Cc3cccnc3)[C@H](CO)O2)nn1	inactive	
COc1cc(S(=O)(=O)Nc2ccc(C)cc2)ccc1N=Cc1c(C)c(C#N)c(=O)n(C)c1O	inactive	
CCOC(=O)C1=C(C)N(C)C(=O)NC1c1cccc2ccccc12 (stereo not drawn)	inactive	
O=C(Nc1ccccc1)N1CCCCN2[C@H](CO)[C@H](c3ccc(C#Cc4ccccn4)cc3)[C@H]2C1	inactive	
Cc1ccc(NC(=O)CCCCCN2C(=O)[C@@H]3Cc4ccccc4CN3C2=O)cc1	inactive	
C[C@@H]1CN([C@@H](C)CO)C(=O)Cc2cc(NC(=O)CCN3CCOCC3)ccc2O[C@@H]1CN(C)C	inactive	
CC1CC(C)CN(CCCNC(=O)c2cc3c(s2)-c2ccccc2OC3)C1 (stereo not drawn)	inactive	
O=C(OCC(=O)N1CCCC1=O)c1ccc(Cl)cc1[N+](=O)[O-]	inactive	
CN(C)c1ccc(/C=C(\C#N)C(=O)OCC(=O)N(C)C2CCS(=O)(=O)C2)cc1 (stereo not drawn)		128% [at 2.6 µM]
C[C@@H]1CN([C@H](C)CO)C(=O)CCCn2cc(nn2)CO[C@H]1CN(C)S(C)(=O)=O	inactive	
COc1ccc(CNC(=O)CN(C(=O)CCC(=O)Nc2ccccn2)c2ccc(C)cc2)cc1	inactive	
CCOC(=O)Cc1csc(NC(=O)c2c(-c3ccccc3)noc2C)n1	inactive	
Cn1cnc(S(=O)(=O)N[C@@H]2C=C[C@@H](CC(=O)NCC3CC3)O[C@H]2CO)c1	inactive	
Cc1ccc(F)cc1NC(=O)CN1C(=O)NC(C)(c2ccc3c(c2)OCCO3)C1=O (stereo not drawn)	inactive	
C[C@@H]1CN([C@@H](C)CO)C(=O)c2cc(NC(=O)CCCCCC(=O)Nc3ccccc3N)ccc2O[C@H]1CN(C)C(=O)Nc1ccc2c(c1)OCO2	inactive	
COc1ccc(CCN2CC(C(=O)NCCN3CCNC3=O)CCC2=O)cc1 (stereo not drawn)	inactive	
C[C@@H]1CCCCO[C@H](CN(C)S(=O)(=O)c2cccs2)[C@@H](C)CN([C@@H](C)CO)C(=O)c2cc(NS(=O)(=O)c3cccs3)ccc2O1	inactive	
CC(C)(O)C#Cc1ccc([C@H]2[C@H](CO)N3CCCCN(C(=O)c4ccc(F)cc4)C[C@@H]23)cc1	inactive	
Nc1nnc(COc2ccc(Br)cc2Br)s1	inactive	
O=C1CC(c2ccccc2)NN1 (stereo not drawn)	inactive	
